Inconclusive results are not listed. Entries that show only a call come without a potency. More than one record can exist for a structure, and the calls need not agree. Active and inactive are the calls of the source. Calls come from the whole dose curve.
Test: qHTS assay to identify small molecule antagonists of the sonic hedgehog signaling (Shh) pathway (AID 1259369); note: nearly all actives have a fitted effect of over 45% in size
Settings: NIH/3T3 Gli1-Luc reporter, Shh antagonist, luminescence 24 h; series mostly up to 92.4 µM
From the text: U.S. Tox21 Program National Center for Advancing Translational Sciences [NCATS] NIH Chemical Genomics Center [NCGC] U.S. Environmental Protection Agency [EPA] National Institutes of Environmental Health Sciences [NIEHS] National Toxicology Program [NTP] U.S. Food and Drug Administration [FDA] Tox21 Assay Overview: The sonic hedgehog (Shh) pathway is essential for normal embryonic development. Dysregulation of the Shh pathway can cause severe developmental defects in organs. Therefore chemicals that interfere with the pathway are potential developmental toxicants. A cell line designated 3T3Gli1-Luc (DMB/OARSA/CFSAN/FDA, Laurel, MD), a NIH/3T3 derived clone containing stably integrated Gli1-Luc reporter is used to detect chemical interference of the Shh pathway, by changes in the expression of the firefly Luc gene under the control of the Gli1 transcriptional response element. This cell line was used to screen Tox21 libraries for identifying and prioritizing the potential developmental toxicants that interfere Shh pathway. Conditioned medium-stimulated mode was used to screen for chemicals inhibiting Shh signaling.
Tox21 Assay Protocol Summary: 3T3 Gli1-Luc cells were dispensed at 2,000 per well in 5uL of culture medium into white solid bottom 1536-well plates (Greiner Bio-One, Monroe, NC) using a Multidrop Combi (Thermo Scientific, Waltham, MA) dispenser. The assay plates were incubated at 37 C and 5% CO2 for 4hr, and then 23nL of compounds dissolved in DMSO and positive control were transferred using a Pintool station (Wako, San Diego, CA). The compound transfer was followed by the addition of 1ul conditioned medium or assay buffer using two separate tips of Flying Reagent Dispenser (FRD, Aurora Discovery, San Diego, CA). The assay plates were incubated at 37C and 5% CO2 for 24hr. For luciferase read, 4uL of Amplite Luciferase reporter gene assay reagent (AAT Bioquest, Inc. Sunnyvale, CA) was added to each well of the assay plates using FRD and incubated at room temperature for 30min. The luminescence signal was measured using a ViewLux plate reader (Perkin Elmer, Shelton, CT).
Potency is the fitted concentration of half-maximal effect.

SMILES	Potency
Cc1cccc(OP(=O)(Oc2cccc(C)c2)Oc2cccc(C)c2)c1	inactive
c1ccc(Nc2ccc3ccccc3c2)cc1	inactive
Nc1ccccc1C(=O)OC/C=C/c1ccccc1	inactive
BrCBr	inactive
[Hg+2].[I-].[I-]	0.545 µM (active)
BrCC(Br)c1ccccc1 (stereo not given)	inactive
CC(C)CC(C)Nc1ccc(Nc2ccccc2)cc1 (stereo not given)	12 µM (active)
[CH3][Hg][Cl]	34.3 µM (active)
COP(=O)(CCC(=O)NCO)OC	inactive
Oc1c(Br)c(Br)c(Br)c(Br)c1Br	19.4 µM (active)
Oc1ccc(C2(c3ccc(O)cc3)c3ccccc3-c3ccccc32)cc1	27.3 µM (active)
S=C(SSC(=S)N1CCCCC1)N1CCCCC1	5.96 µM (active)
O=C(O)c1cc[c]([Hg][Cl])cc1	1.72 µM (active)
Clc1ccc(C(c2ccc(Cl)cc2)C(Cl)(Cl)Cl)cc1	27.5 µM (active) and inactive
CCOCn1c(-c2ccc(Cl)cc2)c(C#N)c(Br)c1C(F)(F)F	0.611 µM (active)
Oc1ccc(C2(c3ccc(O)cc3)CCCCC2)cc1	46 µM (active)
CC1(C)C(/C=C(\Cl)C(F)(F)F)C1C(=O)OC(C#N)c1cccc(Oc2ccccc2)c1 (stereo not given)	inactive
CC(C)(c1ccc(O)c(-c2ccccc2)c1)c1ccc(O)c(-c2ccccc2)c1	12.2 µM (active)
CC(C)CC(C)N (stereo not given)	inactive
CCCN(CC)CC1COC2(CCC(C(C)(C)C)CC2)O1 (stereo not given)	inactive

SMILES	Potency
CCCN(CCC)c1c([N+](=O)[O-])cc(S(N)(=O)=O)cc1[N+](=O)[O-]	4.86 µM (active)
NNC(=O)c1ccccc1	31.5 µM (active)
Cc1cc(C)cc(OP(=O)(Oc2cc(C)cc(C)c2)Oc2cc(C)cc(C)c2)c1	inactive
CC[C@H]1C[C@@H]2C[C@H]3c4[nH]c5ccc(OC)cc5c4CCN(C2)[C@@H]13	12 µM (active)
CCc1cc(C)cc(CC)c1-c1c(OC(=O)C(C)(C)C)n2n(c1=O)CCOCC2	inactive
C[CH2][Hg][N]1C(=O)C2C(C1=O)C1(Cl)C(Cl)=C(Cl)C2(Cl)C1(Cl)Cl (stereo not given)	14.6 µM (active)
CCOP(=S)(OCC)OC(Cl)C(Cl)(Cl)Cl (stereo not given)	inactive
COCC(=O)N(c1c(C)cccc1C)[C@H](C)C(=O)OC	inactive
N#C/C=C/C#N	inactive
COc1ccc(OC)c(CC(C)N)c1 (stereo not given)	inactive
Cc1cc(C)c(C2=C(OC(=O)CC(C)(C)C)C3(CCCC3)OC2=O)c(C)c1	inactive
CC(=O)c1cc(C(C)(C)C)cc2c1CCC2(C)C	inactive
C[C@@H]1O[C@@H](O[C@@H]2C=C3CC[C@@H]4[C@H](CC[C@]5(C)[C@@H](c6ccc(=O)oc6)CC[C@]45O)[C@@]3(C)CC2)[C@H](O)[C@H](O)[C@H]1O	16.8 µM (active)
Oc1ccc(C(=C(Cl)Cl)c2ccc(O)cc2)cc1	9.67 µM (active)
C=COCCCl	inactive
O=C(NC(=O)c1c(F)cccc1F)Nc1cc(Cl)c(OC(F)(F)C(F)F)c(Cl)c1	inactive
CSCCCN=C=S	inactive
COP(=O)(OC)SCn1c(=O)oc2cc(Cl)cnc21	inactive
O=[N+]([O-])O.O=[N+]([O-])O.[Cd]	1.72 µM (active)
CC(=O)/C=C/c1ccc2c(c1)OCO2	17.3 µM (active)
